Screening data: PubChem BioAssay, National Center for Advancing Translational Sciences (NCATS)
HCMV inh = blocks human cytomegalovirus replication. HFF cells, HCMV-luciferase reporter, 72 h; stronger effect = lower value. activity change, negative = inhibition, % at 57.5 µM. 4.5% of 410,000 active; in the data active = activity change below about -60%; inconclusive = no clear call, values can overlap the other calls; inactive = above about -39%
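Compounds were evaluated in HFFs infected with an HCMV luciferase reporter virus (MOI 1 PFU/cell). Luciferase in lysates collected 72 h post infection served as the replication measure.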
LASV entry inh = Lassa virus entry inhibition | Lassa virus pseudotype entry inhibition, cell reporter | Potency, µM (doses to about 37.9 µM), for inactives: at the highest dose activity change, negative = inhibition, actives largely listed as inhibitors | 1.2% of 300,000 active | AID 540256; calls by dose curve; tested in HEK293 cells; note: potency is the fitted concentration of half-maximal effect; nearly all actives have a fitted effect of over 50% in size
FMDV inh = blocks foot and mouth disease virus; Potency, µM (doses to about 57.9 µM), inactives show at the top dose activity change, negative = inhibition, actives largely listed as inhibitors; 1.2% of 410,000 active; FMDV antiviral cell-based qHTS; calls by dose curve; tested in HEK293T cells; note: read-out not given here; potency is the fitted concentration of half-maximal effect; nearly all actives have a fitted effect of over 45% in size
MARV entry inh = inhibitors of Marburg virus binding or cell entry. Marburg virus pseudotyped entry inhibition, cell reporter. Potency, µM (top dose mostly 37.8 µM), for inactives: top-dose activity change, negative = inhibition, most hits filed as inhibitors. 1.8% of 300,000 active. AID 540276; calls by dose curve; tested in HEK293 cells; note: potency is the fitted concentration of half-maximal effect
The depositor's hits bear a star; ? = inconclusive; / = no result shown; ! = a repeat was not active; [ ] = dose if it differs, or a comment. Shown are actives, neighbours in structure and some others; about 6.2% of the full set was active somewhere. % is set by controls: 0 for no effect and ±100 for the full control effect.

SMILES	HCMV inh	LASV entry inh	FMDV inh	MARV entry inh
CCOc1ccc(CNC(=O)CN2C(=O)C3CCCCN3c3ccc(C(=O)N4CCCC4)cc32)cc1 (configuration not stated)	-7.8	5.7%[46.1 µM]	4.7%	/
O=C(O)/C=C/c1ccc2c(-c3ccccc3)onc2c1	10.0	?	-14.8%	?
Cc1ccc(/C(N)=N/OC(=O)N2CCOCC2)cc1	-85.4*	?	/	14.6µM*
Clc1ccc(CN2CCC(c3ccccc3)CC2)cc1	-103.2*	/	-20.9%	/
Cc1occc1C(=O)N/N=C/c1sc(N2CCOCC2)nc1-c1ccccc1	-5.7	/	-14.2%	/
CC1=C(C(=O)OC2CCCCCCC2)C(c2ccc(O)cc2)NC(=O)N1 (configuration not stated)	-38.0	2.59µM*	/	0.3%
Cc1ccc(-n2nc(CO)c(C(=O)NC(C)c3ccccc3)n2)cc1C (configuration not stated)	-63.2*	?	?	-3.7%[46.1 µM]
CCOC(=O)c1c(C)n(S(=O)(=O)c2ccc(C)cc2)c2ccc(NS(=O)(=O)c3ccc(C)cc3)cc12	22.7	6.31µM*	-5.6%	-30.0%[46.1 µM]
COc1cccc(CNC(=O)c2ccc3c(c2)nc2n3CCOC2)c1	1.3	-1.5%[46.1 µM]	-6.3%	/
CC(=O)Nc1ccc(S(=O)(=O)N2CCc3c(Cl)cccc3C2)cc1	-66.6*	/	-2.9%	/
CCc1ccc(Nc2cc(C)nc3nc(Cc4ccc(Cl)cc4)nn23)cc1	-91.5*	?	?	?
Cc1ccc(NC(c2nnc(-c3ccccc3)o2)c2ccccc2F)c([N+](=O)[O-])c1 (configuration not stated)	51.7	14.8%[46.1 µM]	37.5%	/
O=C(O)c1ccccc1C(=O)N1CCN(Cc2ccc3c(c2)OCO3)CC1	6.4	/	-16.4%	/
O=C(COc1ccc(C(=O)O)cc1)Nc1cccc(C(F)(F)F)c1	-21.7	-3.8%[46.1 µM]	-0.4%	-17.5%[46.1 µM]
COC(=O)c1ccccc1NC(=O)COC(=O)/C=C/c1cccs1	51.0	-28.2%	-23.1%	-9.2%
CN(C)c1ccc(/C=N/N=C/c2ccccc2O)cc1	-10.6	?	-61.9%	5.62µM*
N=c1ccn(Cc2ccc(Cl)cc2)cc1	-92.7*	?	?	?
CCCCn1c(N)c(N(CC(C)C)C(=O)C2CC(=O)N(c3ccc4c(c3)OCCO4)C2)c(=O)[nH]c1=O (configuration not stated)	-20.9	1.1%	7.6%	?
COc1ccc(C(=O)N2CCc3c([nH]c4ccccc34)C2C(F)(F)F)cc1 (configuration not stated)	-60.2*	/	-13.4%	/
Cc1cccc(N2CCN(C(=O)C3CCCN(S(=O)(=O)c4ccc5c(c4)oc(=O)n5C)C3)CC2)c1C (configuration not stated)	?	?	11.2µM*	?
Cc1ccc(C(=O)Nc2ccccc2C(=O)O)cc1S(=O)(=O)NCc1ccccc1	-10.3	/	57.7%	/
CCOc1ccc(NC(=O)CN(C)C(=O)CN2C(=O)NC3(CCCC3)C2=O)cc1OCC	-18.0	13.6%	2.8%	-2.6%[46.1 µM]
CCOc1ccc2c(c1)C(=NNC(=O)c1ccncc1)c1cc(OCC)ccc1-2	-95.2*	6.31µM*	-23.7%	3.16µM*
Brc1cccc(OCCCNC2CCCC2)c1	21.5	/	1.3%	/
CC(=O)Nc1nnc(SCc2cc(=O)c3cc(C)ccc3[nH]2)s1	9.1	9.6%[46.1 µM]	-22.3%	/
SMILES	HCMV inh	LASV entry inh	FMDV inh	MARV entry inh
CCCn1c(SCC(=O)NCCc2ccccc2)nnc1-c1ccccn1	38.9	-16.8%	2.5%	13.9%
COc1cccc(OCC(=O)Nc2c3c(nn2-c2ccccc2)CS(=O)(=O)C3)c1	8.7	12.4%	-25.1%	4.0%
Cc1nc2cc(S(=O)(=O)N3CCC(C(=O)O)CC3)ccc2n1C1CCCC1	?	17.8%	5.7%	18.3%
Cc1nc(SC2CC(=O)N(c3ccccc3)C2=O)n[nH]1 (configuration not stated)	-60.2*	0.6%	2.7%	-0.1%[46.1 µM]
CC1CCCC(NC(=O)COC(=O)COc2cccc(F)c2)C1C (configuration not stated)	-32.5	-25.3%[46.1 µM]	0.1%	11.1%[46.1 µM]
COc1cc(NC(=S)NC(=O)c2cc(C)cc(C)c2)ccc1NC(=O)c1cccs1	-28.7	-15.8%	-7.5%	?
O=c1[nH]c(O)c(C=Nc2cccc(F)c2)c(=O)[nH]1	-12.9	/	-8.1%	/
O=C(NC(Cc1ccccc1)c1nc2ccccc2[nH]1)c1ccc(Cl)c([N+](=O)[O-])c1 (configuration not stated)	26.1	-20.4%	?	?
CN1CCN(C(=S)c2ccc(OCC(=O)Nc3cccc(C(F)(F)F)c3)cc2)CC1	-63.1*	?	20µM*	?
CCOC(=O)C(CC)/C(C)=N\NC(=O)c1ccccc1O (configuration not stated)	-90.4*	-19.4%	24.9%	?
COC(=O)C1=CN(Cc2ccc(C)cc2)C=C(C(=O)OC)C1c1ccc(F)c(F)c1	/	?	-26.7%	?
CS(=O)(=O)c1ccc(C(=O)OCC(=O)N2CCN(CCC3CCCCC3)CC2)cc1[N+](=O)[O-]	-102.8*	/	25.1µM*	/
CC1(C)CCC(=NNC(N)=S)CC1	-0.2	-1.7%	-5.5%	?
CCOc1ccc(C(=O)C(C)OC(=O)C2CCN(c3ccc(C(F)(F)F)cn3)CC2)cc1 (configuration not stated)	-12.8	?	-14.0%	?
CC(C)Cn1c(N)c(C(=O)CSc2ccc3c(c2)OCCO3)c(=O)n(C)c1=O	-94.3*	?	11.2µM*	?
CN(C)c1ccc(/C=C/c2cc[n+]([O-])cc2)cc1	/	/	/	-6.6%
COc1ccc(N(C(=O)C(C)C)S(=O)(=O)c2cccc3cccnc23)cc1	-67.2*	4.3%	-14.5%	5.4%
C=CCn1c(SCC(=O)NC2CCCC2)nc2c([nH]c3ccccc32)c1=O	-90.1*	-13.1%	8.7%	11.0%
Cn1c(NC(=O)C[n+]2cc(-c3ccccc3)n3c2CCC3)cc(=O)n(C)c1=O	11.7	2.6%	-8.7%	0.8%
O=C(Nc1cccc(Cl)c1)c1ccc(F)c(S(=O)(=O)NCc2cccs2)c1	-92.8*	?	?	?
COc1ccc(S(=O)(=O)N2CCN(c3cc(-c4ccccc4)nc4ncnn34)CC2)cc1	-73.5*	?	?	?
c1ccc(CN(Cc2ccccc2)c2c3c(nc4ncnn24)CCC3)cc1	-93.7*	/	-34.8%	/
CN1C[C@H](C(=O)N[C@]2(C)O[C@@]3(O)[C@@H]4CCCN4C(=O)[C@H](Cc4ccccc4)N3C2=O)C[C@@H]2c3cccc4[nH]cc(c34)C[C@H]21	/	?	/	1.12µM*
COc1cccc(C=Nc2ccc(C)c(F)c2)c1O	-1.6	3.0%	-15.0%	17.5%
CCOc1ccccc1NC(=O)C(Sc1ccccc1)c1ccccc1 (configuration not stated)	-33.2	12.6µM*	-27.9%	?
Cc1onc(-c2c(Cl)cccc2Cl)c1C(=O)c1c[nH]c(C(=O)NCC2CCCO2)c1 (configuration not stated)	-6.5	8.91µM*	?	?
N#Cc1c(NCc2ccccc2)ccnc1Cl	-69.1*	-23.2%	0.0%	-11.7%
Cc1ccc(CN2CC(C(=O)Nc3ccc(S(=O)(=O)N4CCCCC4)cc3)CC2=O)cc1 (configuration not stated)	-68.5*	?	-14.6%	-25.4%
COC(=O)c1cnc(Nc2ccc(Cl)cc2)c([N+](=O)[O-])c1	1.3	-0.4%	6.9%	-2.9%[46.1 µM]
